Laboratory results from PubChem BioAssay (EPA / NIEHS).
Active and inactive are the calls of the source. The calls were made as follows: active = hit-call score of the fitted dose curve at least 0.9, where 1 is the maximum; inactive = score below 0.9.

What was measured:
[1] = ATG_NFI_CIS: Attagene CIS-FACTORIAL HepG2 Assay for human Nuclear Factor I (NFI) (AID 2282989); conditions: HepG2 cis-regulatory reporter, NFI response element transcription; actives raise or lower the signal
Method in brief: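 Reporter transcription driven by endogenous transcription factors in HepG2 cells; 24 h treatment. Quantitation by labelled RT-PCR fragments on capillary electrophoresis, gain- or loss-of-signal relative to DMSO.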

[2] = target: Myc proto-oncogene protein (Homo sapiens) (UniProt P01106); assay: ATG_Myc_CIS: Attagene CIS-FACTORIAL HepG2 Assay for human Myelocytomatosis (Myc) Proto-Oncogene Transcription Factor (AID 2282990); conditions: HepG2, Attagene cis-reporter transcription factor activity; actives raise or lower the signal
Method in brief: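 Multiplexed cis-reporter transcription in HepG2 cells after 24 h chemical treatment. Reporter mRNA measured by RT-PCR and capillary electrophoresis fluorescence; activity fitted bidirectionally against DMSO control.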

[3] = ATG_NRF2_ARE_CIS: Attagene CIS-FACTORIAL HepG2 Assay for human Nuclear Factor Erythroid 2 Related Factor 2 (NFR2) response to Antioxidant Response Elements (ARE) (AID 2282992); conditions: HepG2 Attagene ARE/NRF2 reporter, transcription factor activity; actives raise or lower the signal
Method in brief: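 Transient MRTU transfection of HepG2; 24 h compound exposure; TriZol RNA, RT with oligo(dT), PCR, 6-FAM primer extension, HpaI cut, CE. Bidirectional fit vs DMSO.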

[4] = ATG_Oct_MLP_CIS: Attagene CIS-FACTORIAL HepG2 Assay for human Octamer-Binding Transcription Factor (Oct) (AID 2282993); conditions: HepG2 Attagene cis-factorial Oct reporter, mRNA; actives raise or lower the signal
Method in brief: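 Transfected HepG2 cells, 24 h treatment. Reporter mRNA quantified by RT-PCR–capillary electrophoresis; bidirectional fitting against DMSO.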

[5] = target: Cellular tumor antigen p53 (Homo sapiens) (UniProt P04637); assay: ATG_p53_CIS: Attagene CIS-FACTORIAL HepG2 Assay for human p53 Transcription Factor (AID 2282994); conditions: HepG2 p53 cis-element reporter, Attagene mRNA; actives raise or lower the signal
Method in brief: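 HepG2, transient MRTU transfection (cis promoter elements, endogenous TFs); 24 h dosing; RNA isolation, RT-PCR, 6-FAM primer extension, HpaI digest, CE fluorescence; bidirectional fit vs DMSO.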

[6] = BSK_3C_TissueFactor: BioMAP Diversity Plus: 3C Assay for Tissue Factor Biomarker Activity (AID 2282997); conditions: BioMAP 3C HUVEC, tissue factor biomarker readout; actives raise or lower the signal
Method in brief: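 HUVEC were treated 24 h, then surface tissue factor measured by ELISA and fitted bidirectionally against DMSO. Parallel SRB total-protein staining assessed overt cytotoxicity at the same time point.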

[7] = BSK_3C_uPAR: BioMAP Diversity Plus: 3C Assay for Urokinase-type plasminogen activator receptor (uPAR) Biomarker Activity (AID 2282998); conditions: BioMAP 3C HUVEC, uPAR biomarker ELISA; actives raise or lower the signal
Method in brief: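 Readout: ELISA for surface uPAR. System: human umbilical vein endothelial primary cells, 24 h after chemical exposure. Analysis: bidirectional fit, DMSO baseline.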

[8] = BSK_3C_VCAM1: BioMAP Diversity Plus: 3C Assay for Vascular cell adhesion molecule 1 (VCAM1) Biomarker Activity (AID 2282999); conditions: BioMAP 3C HUVEC, VCAM1 ELISA, cytokine-stimulated; actives raise or lower the signal
Method in brief: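 Human umbilical vein endothelial cells were dosed with compound for 24 h, after which cell-surface VCAM-1 was quantified by ELISA. Bidirectional curve fitting used DMSO as negative control and activity baseline.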

[9] = BSK_4H_Eotaxin3: BioMAP Diversity Plus: 4H Assay for Eotaxin 3 Biomarker Activity (AID 2283000); conditions: primary human endothelial cells (HUVEC); actives raise or lower the signal
Method in brief: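 Eotaxin-3 (CCL26) levels were measured by ELISA in HUVEC primary cultures 24 h post-dosing. Gain or loss of signal was fitted in both directions, with DMSO serving as baseline and negative control.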

[10] = ATG_NF_kB_CIS: Attagene CIS-FACTORIAL HepG2 Assay for human Nuclear Factor Kappa B (NF-kB) (AID 2282991); conditions: HepG2 Attagene cis-factorial NF-kB reporter mRNA; actives raise or lower the signal
Method in brief: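 Transient MRTU transfection of human HepG2 liver cells → 24 h chemical exposure → total RNA, oligo(dT) RT → PCR, 6-FAM primer extension, HpaI digest 2 h 37 C → CE fragment analysis. Bidirectional fitting, DMSO negative control.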

Measured: AC50

Myc proto-oncogene protein (Homo sapiens), sequence (P01106 whole entry, looked up): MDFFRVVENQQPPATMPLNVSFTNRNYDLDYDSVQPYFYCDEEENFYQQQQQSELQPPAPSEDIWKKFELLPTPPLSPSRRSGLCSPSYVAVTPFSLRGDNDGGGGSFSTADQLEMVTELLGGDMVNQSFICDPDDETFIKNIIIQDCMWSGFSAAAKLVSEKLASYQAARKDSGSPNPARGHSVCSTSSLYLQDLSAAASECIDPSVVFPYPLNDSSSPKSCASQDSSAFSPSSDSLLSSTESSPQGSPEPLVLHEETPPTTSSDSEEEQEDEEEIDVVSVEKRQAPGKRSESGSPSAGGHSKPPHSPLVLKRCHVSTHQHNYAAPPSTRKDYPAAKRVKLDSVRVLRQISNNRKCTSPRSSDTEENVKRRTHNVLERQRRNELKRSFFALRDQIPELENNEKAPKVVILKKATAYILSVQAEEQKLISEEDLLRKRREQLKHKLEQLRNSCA
Cellular tumor antigen p53 (Homo sapiens), sequence (P04637 whole entry, looked up): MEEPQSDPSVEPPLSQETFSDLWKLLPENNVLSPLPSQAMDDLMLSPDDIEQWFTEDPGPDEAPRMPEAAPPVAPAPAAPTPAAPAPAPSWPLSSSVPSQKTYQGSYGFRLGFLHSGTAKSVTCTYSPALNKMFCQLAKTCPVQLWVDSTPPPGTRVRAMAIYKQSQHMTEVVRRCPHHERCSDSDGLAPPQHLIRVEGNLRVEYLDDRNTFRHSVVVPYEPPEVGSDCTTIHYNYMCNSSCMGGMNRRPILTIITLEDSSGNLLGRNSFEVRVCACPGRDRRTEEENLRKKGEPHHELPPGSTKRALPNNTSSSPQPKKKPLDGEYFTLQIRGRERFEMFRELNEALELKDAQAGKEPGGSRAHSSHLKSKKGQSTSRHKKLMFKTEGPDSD

IC(I)I
not listed: [10]
inactive: all other assays above

Oc1c(Cl)cc(Cl)c(Cl)c1Cc1c(O)c(Cl)cc(Cl)c1Cl
active: [2] 4.41 µM | [3] 3.04 µM | [4] 1.3 µM | [5] 11.1 µM | [6] 18.5 µM | [7] 1.23 µM | [8] 20 µM | [9] 10.8 µM
inactive: [1]

CCCC(=O)c1ccccc1
inactive: [1] | [2] | [4] | [5]

CCCCOC(=O)CCCCCCCC(=O)OCCCC
not listed: [10]
inactive: all other assays above

Nc1ccc(N)c2c1C(=O)c1ccccc1C2=O
active: [3] 5.63 µM | [4] 3.47 µM
inactive: [1] | [2] | [5]

CC(C)(CO)[C@@H](O)C(=O)NCCC(=O)O
inactive: [1] | [2] | [4]

O=[N+]([O-])c1ccc(O)cc1C(F)(F)F
active: [1] 69.4 µM | [4] 55.2 µM
inactive: [2] | [5]

CCCC[P+](CCCC)(CCCC)CCCC
inactive: [1] | [2] | [4] | [5]

COc1cc(Cl)c(OC)cc1N
not listed: [5] | [10]
inactive: all other assays above

C=CCCCCCCCCCC
inactive: [1] | [2] | [4] | [5]

NC1CCCCC1N (configuration not stated)
inactive: [1] | [2] | [4]

COc1ccc(CCN2CCC(Nc3nc4ccccc4n3Cc3ccc(F)cc3)CC2)cc1
active: [3] 1.99 µM | [7] 5 µM | [9] 5 µM
not listed: [10]
inactive: all other assays above

COCCOCCOCCO
inactive: [1] | [2] | [4]

Nc1ccn([C@H]2CS[C@@H](CO)O2)c(=O)n1
inactive: [1] | [2] | [4]

OCc1cccc(Oc2ccccc2)c1
inactive: [1] | [2] | [3] | [4] | [5]

CCOC(=O)C(C#N)=C(c1ccccc1)c1ccccc1
active: [3] 27.6 µM
not listed: [5] | [10]
inactive: all other assays above

CS(=O)(=O)OCCCCOS(C)(=O)=O
not listed: [10]
inactive: all other assays above

O=C(Nc1ccc2c(c1)Cc1ccccc1-2)C(F)(F)F
inactive: [1] | [2] | [5]
active: [3] 24.8 µM | [4] 24.5 µM

CN(c1nccc(=O)[nH]1)C1CCN(c2nc3ccccc3n2Cc2ccc(F)cc2)CC1
active: [7] 1.84 µM
not listed: [5] | [10]
inactive: all other assays above

C=C(C)C(=O)OCCOCCOCCOCCOC(=O)C(=C)C
active: [3] 69.7 µM
not listed: [10]
inactive: all other assays above

c1ccc2[nH]cnc2c1
inactive: [1] | [10] | [3] | [4] | [5]

C1CCCCC1
inactive: [1] | [10] | [3] | [4] | [5]

CCCCCCCCN1CCCC1=O
active: [5] 72.6 µM
inactive: [1] | [2] | [4]

COc1cccc(OC)c1O
inactive: [1] | [10] | [3] | [4] | [5]

O=C(O)COCC(=O)O
inactive: [1] | [10] | [4] | [5]

CC(C)CCOC(=O)c1ccccc1
inactive: [1] | [3] | [4] | [5]

C=C(C)[C@H]1CC=C(C)C(=O)C1
not listed: [2] | [5]
inactive: all other assays above

Oc1ccc2cc(SSc3ccc4cc(O)ccc4c3)ccc2c1
inactive: [10]
active: [1] 34.1 µM | [4] 39.9 µM

O=C1CCCC=CCCCCCCCCCC1
inactive: [1] | [10] | [4]
